From PubChem
Only some compounds are listed: those with a hit (about 21% of all), similar ones and a draw of the others.
Cycloheximide cs: affects cycloheximide protein synthesis inhibition readout, counter-screen. cell reporter, cycloheximide protein synthesis inhibition counterscreen. actives 12% (n = 300,000). max response, %; in the data active means max response mostly above about 13%, no sharp cut-off; inactive means mostly below about 14%; further: read at 38.3 µM for the half of the compounds with a filed dose; 0% is about no effect
Pf growth 48h: inhibits P. falciparum growth in the first generation, 48 h; P. falciparum luciferase growth in erythrocytes, 48 h; Potency, µM (doses to about 28.7 µM), for the others: at the highest dose activity change, negative = inhibition, most hits filed as inhibitors; actives 5.9% (n = 310,000); active means well fitted inhibition curve with a large enough effect; inconclusive means small, poorly fitted or top-dose-only effect, or another doubt; inactive means no such curve, though single readings can be large or run the other way; further: potency means the concentration at half of the fitted maximal effect; on the % scale 0 is the no-effect control and ±100 the full control effect
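Erythrocytes infected with P. falciparum carrying an integrated firefly luciferase reporter (2% hematocrit, 0.1% parasitemia final) were exposed to compounds in RPMI 1640 with 0.5% Albumax at 37 C, 5% CO2. Growth inhibition was scored as reduced luminescence.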
SARS PLpro yeast: SARS-CoV PLP inhibition in yeast | S. cerevisiae expressing SARS-CoV PLpro, growth rescue | Potency, µM (series often up to 32.9 µM), without a hit: top-dose activity, positive = growth rescue, hits mostly activators | actives 0.19% (n = 330,000); further: potency means the concentration at half of the fitted maximal effect; 0% is about no effect; nearly all actives have a fitted effect of over 55% in size
Shiga inhibitor: inhibitors of Shiga toxin in Vero cells; Vero cells, Shiga toxin protein synthesis inhibition reporter; inhibition, % at 38.7 µM; actives 9.2% (n = 290,000); AID 2315; in the data active means inhibition mostly above about 28%, no sharp cut-off; inactive means mostly below about 43%; further: 0% is about no effect
NS1 function inh: influenza NS1 inhibition; AID 2326; actives 0.4% (n = 270,000); Potency, µM (top dose mostly 46.1 µM), without a hit: at the top dose activity, positive = more growth; further: potency means the concentration at half of the fitted maximal effect; actives are rising curves; nearly all actives have a fitted effect of over 50% in size
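A cell-based growth assay was used: compounds that relieve NS1-induced slow growth of budding yeast raise OD600. Assay medium was yeast nitrogen base with ammonium sulphate and -URA supplement, pH 6.0, with 2% galactose.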
Pf growth 96h: P. falciparum growth inhibition at 96 hour, primary screen for plastid delayed-death inhibitors; Potency, µM (titrated, usually from 28.7 µM), for inactives: top-dose activity change, negative = inhibition, usual class: inhibitors; P. falciparum luciferase reporter growth, 96 h; actives 6.9% (n = 320,000); AID 504834; active means well fitted inhibition curve with a large enough effect; inconclusive means small, poorly fitted or top-dose-only effect, or another doubt; inactive means no such curve, though single readings can be large or run the other way; further: potency means the concentration at half of the fitted maximal effect; on the % scale 0 is the no-effect control and ±100 the full control effect
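Readout is luminescence from an integrated firefly luciferase in P. falciparum. Red cells, 2% hematocrit and 0.05% parasitemia final, were cultured with compound through two parasite generations (96 hours) at 37 C, 5% CO2.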
Numbers without * were called inactive; ? = inconclusive; / = no result shown; [ ] = dose if it differs, or a comment. Unless noted, the call rests on the fitted dose curve.

SMILES | Cycloheximide cs | Pf growth 48h | SARS PLpro yeast | Shiga inhibitor | NS1 function inh | Pf growth 96h
CCc1c(C(=O)NNC(=S)NC2CCCCC2)csc1C | 9.6 | 19.7% | 0.6% | 3.3 | 2.8% | -2.9%
Cc1ccc(C(=O)CSc2nccn2-c2ccccc2)cc1 | 48.9* | 31.6% | -7.1% | 143.3* | -10.2% | 108.4%
COc1cc2c(=O)n(CCC(=O)NCC3CCCO3)c(=O)n(CC(=O)Nc3ccc(F)cc3)c2cc1OC (centres undefined) | -6.1 | -20.2% | 9.3% | 15.1 | -7.3% | ?
COc1ccc2nc(N3CCCC3)[nH]c2c1 | 18.6* | 61.1% | 1.3% | 29.1 | 0.1% | /
O=C(c1cc(F)ccc1F)C1CCCN(C(=O)c2cccs2)C1 (centres undefined) | -2.0 | 9.3% | 1.2% | -3.2 | -5.7% | ?
Cc1cc(N2C(=O)C(O)=C(C(=O)c3ccc(C)o3)C2c2ccc([N+](=O)[O-])cc2)no1 (centres undefined) | -1.5 | -17.2% | 3.7% | 5.5 | 15.3% | ?
O=C(Nc1ccccc1F)c1ccc(CSc2ccccc2)o1 | 54.4* | 34.4% | -9.0% | 63.2* | -51.0% | 0.0%
O=C(CSc1nncs1)Nc1ccc2[nH]c(=O)[nH]c2c1 | / | -2.9% | / | / | / | 1.0%
Cc1ccc(Nc2c(-c3ccccn3)nc3cc(C)ccn23)cc1 | -4.1 | ? | -31.2% | 2.7 | / | 9.28µM*
CC(=O)c1cccc(NC(=S)NCCCCc2ccccc2)c1 | -1.6 | -21.5% | 6.9% | -12.1 | -11.2% | 9.28µM*
COc1c(C(=O)Nc2ccc(Br)cn2)ccc2ccccc12 | 25.7* | 12.0%[0.00184 µM] | -3.8% | 76.5* | -6.7% | -21.6%
Cc1ccc(-c2nnn(CC(=O)N(c3cccc(F)c3)C(C(=O)NC(C)(C)C)c3ccco3)n2)o1 (centres undefined) | -0.9 | ? | -0.1% | -6.4 | 0.5% | 3.4%
O=C1Nc2ccccc2C(O)(C(=O)NCc2ccco2)N1c1ccc(Cl)cc1 (centres undefined) | 18.2* | -8.4% | -1.0% | 31.2 | -31.4% | /
COc1ccc(CCNC(=S)NC(=O)c2ccc(Br)cc2)cc1OC | -1.9 | 16.3% | -0.1% | -15.4 | 0.4% | 31.3%
O=C(Nc1ccc(Br)cn1)c1ccc2ccccc2c1 | 29.4* | 191.5% | 2.4% | / | 0.1% | -12.1%
CN(Cc1ccccc1)S(=O)(=O)c1ccc(Cl)c(C(=O)NCCc2ccccn2)c1 | 1.6 | 36.5% | -0.9% | -8.4 | -3.1% | -7.8%
COc1ccc(C(O)c2ccccc2OP(=O)(N(C)C)N(C)C)cc1 (centres undefined) | -2.8 | -1.1% | 0.7% | 8.6 | 6.5% | -15.9%
Cc1cc(C)c(NC(=O)CCCn2c(=O)oc3ccccc32)c(C)c1 | / | -13.2% | -12.4% | / | / | -14.3%
c1ccc2c(c1)CCN(c1nc3cc4c(cc3s1)OCCO4)C2 | 33.8* | 19.5% | -37.2% | 15.5 | -143.5% | /
CN(CC(=O)NCc1ccccn1)S(=O)(=O)c1ccccc1 | 12.6 | 1.3% | 10.2% | -2.9 | 1.2% | 11.5%
COC(=O)c1cccc(-n2cnnn2)c1 | -2.6 | 8.2% | 5.7% | -3.4 | 2.6% | 4.1%
CC(=O)Nc1ccc(NC(=S)NC(=O)C2CC2)cc1 | 25.1* | ? | 2.6% | 64.5* | 8.4% | 18.4%
CCCNc1nc(C)cc(-c2cc(-c3ccc(Cl)cc3)on2)n1 | -3.4 | 22.9% | 0.5% | -7.8 | -0.1% | 40.1%
CCCOc1ccc(C(=O)Nc2ccc(S(=O)(=O)NC3=NCCCCC3)cc2)cc1 | / | 5.86µM* | 6.7% | / | / | 10.4µM*
COc1ccc(S(=O)(=O)N(C)CC(=O)NCc2cccnc2)cc1 | 10.1 | 5.8% | 4.3% | 74.6* | -9.2% | ?
Cc1cc(=O)c(C(=O)OC(C)C(=O)NC(N)=O)nn1-c1ccc(Cl)cc1 (centres undefined) | 7.9 | 7.4% | 5.0% | -6.2 | 1.5% | 7.3%
CCSc1ncc(Cl)c(C(=O)N(Cc2ccc(N(C)C)cc2)C2CCS(=O)(=O)C2)n1 (centres undefined) | -3.9 | 10.4µM* | 1.5% | -11.8 | -12.4% | 8.6%
CCCn1c(SCC(=O)N2c3ccccc3Sc3ccccc32)nc2ccccc21 | -1.8 | 13.1µM* | -22.8% | -10.1 | 18.0% | 3.7µM*
O=C(c1cc(COc2ccc(F)cc2F)on1)N1CCN(C2CCCC2)C(=O)C1 | 0.9 | 8.28µM* | 3.5% | 25.7 | -58.9% | -12.0%
Cn1c(O)c(C=Nc2ccc(Br)cc2)c(=O)n(C)c1=O | -0.8 | -25.4% | 3.9% | -10.5 | 25.9% | ?
